The results in this text go back to PubChem BioAssay (NCI).

A short description of experiment [1]: NCI Yeast Anticancer Drug Screen. Data for the rad50 strain (AID 155).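 Further: 0% = growth of vehicle-only cultures of the same strain.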 The following applies: S. cerevisiae rad50 strain growth inhibition, stronger effect = higher value. The procedure, abridged: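 Cells are treated with compound, grown, and their growth is then scored against vehicle-only cultures of the same repair-deficient yeast strain.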
Experiment [2] in a line: NCI Yeast Anticancer Drug Screen. Data for the mec2-1 strain (AID 157). The note with it: S. cerevisiae mec2-1 strain, stronger effect = higher value. In outline: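 mec2-1 yeast strain, carrying an alteration in DNA damage repair or cell cycle control, was exposed to compounds; growth inhibition was measured relative to vehicle-treated controls.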
The nature of experiment [3]: NCI Yeast Anticancer Drug Screen. Data for the sgs1 mgt1 strain (AID 161).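 Further: 0% = growth of cultures given vehicle only.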 The following applies: S. cerevisiae sgs1 mgt1 strain, stronger effect = higher value. In outline:
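Growth of a repair-deficient yeast mutant was monitored after compound treatment and expressed as inhibition relative to vehicle-treated cultures.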

The nature of experiment [4]: NCI Yeast Anticancer Drug Screen. Data for the cln2 rad14 strain (AID 165).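 Further: 0% = growth equal to vehicle treated cultures.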 The following applies: S. cerevisiae cln2 rad14 strain, stronger effect = higher value. The procedure, abridged:
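Yeast carrying cln2 and rad14 alterations (cell cycle control and DNA damage repair) were exposed to compounds. Growth inhibition was measured against vehicle-treated controls.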

A short description of experiment [5]: NCI Yeast Anticancer Drug Screen. Data for the bub3 strain (AID 167). The note with it: S. cerevisiae bub3 mutant strain, stronger effect = higher value. In outline:
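Part of a panel of yeast mutants defective in DNA damage repair or cell cycle regulation. Each strain is grown with compound, and inhibition is calculated relative to solvent-treated cultures.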

Experiment [6] in a line: NCI Yeast Anticancer Drug Screen. Data for the mlh1 rad18 strain (AID 175). The note with it: S. cerevisiae mlh1 rad18 strain growth inhibition, stronger effect = higher value. In outline:
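Growth inhibition of the yeast strain was measured after compound exposure and expressed relative to vehicle-treated controls. The strain carries defined defects in DNA damage repair.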

[7] abbreviates: at 5.0 µM (retest, dose inferred, filed as 0.5).
The mark [8] stands for this setting: at 50.0 µM (retest, dose inferred, filed as 5.0).

The panel holds about 79,000 compounds, 15% with a hit somewhere; the sample as a whole holds those more often. A number with no mark means an inactive call. The source made the active and inactive calls. No stated cut-off is given here; in the data, active means growth inhibition above about 70%; inactive means the rest.

As to `O=C(NCCCNCCNC(=O)c1cc(-c2ccccc2)nc2ccccc12)c1cc(-c2ccccc2)nc2ccccc12`, the growth inhibition in experiment [1] (setting [7]) is -22%; in experiment [1] (setting [8]) it was 93% (active); in experiment [1] (at 50.0 µM), 98.6% (active); in experiment [2] (setting [7]), -12%; in experiment [2] (setting [8]), 98% (active); in experiment [2] (at 50.0 µM) it was 99.2% (active). In addition, the growth inhibition in experiment [3] (setting [7]) was -4%; in experiment [3] (setting [8]) it was 89% (active); in experiment [3] (at 50.0 µM) it was 99.1% (active); in experiment [4] (setting [7]) it was 28%; in experiment [4] (setting [8]) it was 94% (active); in experiment [4] (at 50.0 µM), 99.3% (active). The growth inhibition was -23% in experiment [5] (setting [7]); 99% (active) in experiment [5] (setting [8]); 99.1% (active) in experiment [5] (at 50.0 µM); 5% in experiment [6] (setting [7]); 98% (active) in experiment [6] (setting [8]); 99.3% (active) in experiment [6] (at 50.0 µM).
In the case of `CCN(CC)CC(O)CNc1ccc(C)c2sc3ccccc3c(=O)c12` (configuration not stated), the growth inhibition in experiment [1] (setting [7]) is 12%; in experiment [1] (setting [8]), 99% (active); in experiment [1] (at 50.0 µM), 99.8% (active); in experiment [2] (setting [7]), 7%; in experiment [2] (setting [8]) it was 99% (active); in experiment [2] (at 50.0 µM), 99.8% (active). The growth inhibition in experiment [3] (setting [7]) is 28%; in experiment [3] (setting [8]) it was 100% (active); in experiment [3] (at 50.0 µM) it was 95.2% (active); in experiment [4] (setting [7]), 12%; in experiment [4] (setting [8]), 99% (active); in experiment [4] (at 50.0 µM), 99.5% (active). Also, the growth inhibition is 10% in experiment [5] (setting [7]); 99% (active) in experiment [5] (setting [8]); 99.5% (active) in experiment [5] (at 50.0 µM); 14% in experiment [6] (setting [7]); 99% (active) in experiment [6] (setting [8]); 99.8% (active) in experiment [6] (at 50.0 µM).
As for `CN(C)CCCNc1ccc2c(=O)n(CCN(C)C)c(=O)n3c4ccccc4c(=O)c1c23`, the growth inhibition was 42% in experiment [1] (setting [7]); 69% in experiment [1] (setting [8]); 71.7% (active) in experiment [1] (at 50.0 µM); 29% in experiment [2] (setting [7]); 33% in experiment [2] (setting [8]); 55% in experiment [2] (at 50.0 µM). Besides, the growth inhibition in experiment [3] (setting [7]) was 28%; in experiment [3] (setting [8]), 18%; in experiment [3] (at 50.0 µM) it was 26.2%; in experiment [4] (setting [7]) it was 40%; in experiment [4] (setting [8]), 24%; in experiment [4] (at 50.0 µM), 58.6%. In addition, the growth inhibition was 61% in experiment [5] (setting [7]); 37% in experiment [5] (setting [8]); 40.9% in experiment [5] (at 50.0 µM); 55% in experiment [6] (setting [7]); 61% in experiment [6] (setting [8]); 25.4% in experiment [6] (at 50.0 µM).
As for `CCOC(=O)C1SC(=Nc2ccc(Cl)cc2)N=C1C` (configuration not stated), the growth inhibition in experiment [1] (setting [7]) is 14%; in experiment [1] (setting [8]), 56%; in experiment [1] (at 50.0 µM), 88.8% (active); in experiment [2] (setting [7]) it was 27%; in experiment [2] (setting [8]), 37%; in experiment [2] (at 50.0 µM) it was 91.7% (active). Moreover, the growth inhibition in experiment [3] (setting [7]) was 26%; in experiment [3] (setting [8]), 71% (active); in experiment [3] (at 50.0 µM), 89.8% (active); in experiment [4] (setting [7]), 11%; in experiment [4] (setting [8]), 66%; in experiment [4] (at 50.0 µM), 90% (active). Also, the growth inhibition in experiment [5] (setting [7]) is 19%; in experiment [5] (setting [8]) it was 69%; in experiment [5] (at 50.0 µM), 88.8% (active); in experiment [6] (setting [7]), 34%; in experiment [6] (setting [8]) it was 66%; in experiment [6] (at 50.0 µM), 89.6% (active).
As to `O=C(Nc1ccccc1)c1cc(Cl)ccc1O`, the growth inhibition in experiment [1] (setting [7]) is -12%; in experiment [1] (setting [8]), 33%; in experiment [1] (at 50.0 µM) it was 62.8%; in experiment [2] (setting [7]), 3%; in experiment [2] (setting [8]), 46%; in experiment [2] (at 50.0 µM) it was 76% (active). The growth inhibition was 32% in experiment [3] (setting [7]); 61% in experiment [3] (setting [8]); 71.8% (active) in experiment [3] (at 50.0 µM); 24% in experiment [4] (setting [7]); 33% in experiment [4] (setting [8]); 58.5% in experiment [4] (at 50.0 µM). The growth inhibition in experiment [5] (setting [7]) was 25%; in experiment [5] (setting [8]), 49%; in experiment [5] (at 50.0 µM), 74.7% (active); in experiment [6] (setting [7]), 21%; in experiment [6] (setting [8]), 74% (active); in experiment [6] (at 50.0 µM) it was 84% (active).
Consider `CCCN(CCC)CC(O)c1cc(-c2ccccc2)nc2c(Cl)cc(Cl)cc12` (configuration not stated), for which the growth inhibition was 3% in experiment [1] (setting [7]); 90% (active) in experiment [1] (setting [8]); 98.3% (active) in experiment [1] (at 50.0 µM); -2% in experiment [2] (setting [7]); 100% (active) in experiment [2] (setting [8]); 98.2% (active) in experiment [2] (at 50.0 µM). Moreover, the growth inhibition in experiment [3] (setting [7]) is 2%; in experiment [3] (setting [8]), 81% (active); in experiment [3] (at 50.0 µM) it was 98% (active); in experiment [4] (setting [7]) it was -5%; in experiment [4] (setting [8]), 99% (active); in experiment [4] (at 50.0 µM) it was 97.8% (active). The growth inhibition in experiment [5] (setting [7]) was -1%; in experiment [5] (setting [8]), 99% (active); in experiment [5] (at 50.0 µM), 98.2% (active); in experiment [6] (setting [7]), -2%; in experiment [6] (setting [8]), 94% (active); in experiment [6] (at 50.0 µM), 92.2% (active).
For `CCCCCC/C=C\CCCCCCCCCC1=C(CN2CCN(C)CC2)C(=O)C=C(OC)C1=O`, the growth inhibition in experiment [1] (setting [7]) was 24%; in experiment [1] (setting [8]), 97% (active); in experiment [1] (at 50.0 µM), 89.2% (active); in experiment [2] (setting [7]) it was 24%; in experiment [2] (setting [8]), 98% (active); in experiment [2] (at 50.0 µM), 91.8% (active). Further, the growth inhibition was 99% (active) in experiment [3] (setting [7]); 98% (active) in experiment [3] (setting [8]); 90.3% (active) in experiment [3] (at 50.0 µM); 97% (active) in experiment [4] (setting [7]); 98% (active) in experiment [4] (setting [8]); 89.2% (active) in experiment [4] (at 50.0 µM). Besides, the growth inhibition in experiment [5] (setting [7]) was 99% (active); in experiment [5] (setting [8]), 98% (active); in experiment [5] (at 50.0 µM) it was 91% (active); in experiment [6] (setting [7]), 54%; in experiment [6] (setting [8]), 97% (active); in experiment [6] (at 50.0 µM), 88.8% (active).
`Cc1ccc(N=c2cc(-c3ccccc3)oc3ccccc23)c(C)c1`: the growth inhibition in experiment [1] (setting [7]) is 1%; in experiment [1] (setting [8]) it was 74% (active); in experiment [1] (at 50.0 µM), 3%; in experiment [2] (setting [7]) it was -11%; in experiment [2] (setting [8]), 48%; in experiment [2] (at 50.0 µM), -12.4%. The growth inhibition was 3% in experiment [3] (setting [7]); 93% (active) in experiment [3] (setting [8]); 11% in experiment [3] (at 50.0 µM); 5% in experiment [4] (setting [7]); 51% in experiment [4] (setting [8]); 8.1% in experiment [4] (at 50.0 µM). For the same molecule, the growth inhibition was 11% in experiment [5] (setting [7]); 94% (active) in experiment [5] (setting [8]); 5.6% in experiment [5] (at 50.0 µM); 4% in experiment [6] (setting [7]); 94% (active) in experiment [6] (setting [8]); 18.6% in experiment [6] (at 50.0 µM).
Turning to `O=c1c(NO)c([N+](=O)[O-])cnn1-c1ccccc1`, the growth inhibition was 25% in experiment [1] (setting [7]); 51% in experiment [1] (setting [8]); 14.5% in experiment [1] (at 50.0 µM); 8% in experiment [2] (setting [7]); 18% in experiment [2] (setting [8]); 2.4% in experiment [2] (at 50.0 µM). The growth inhibition in experiment [3] (setting [7]) was -7%; in experiment [3] (setting [8]) it was -2%; in experiment [3] (at 50.0 µM) it was 29.4%; in experiment [4] (setting [7]) it was 13%; in experiment [4] (setting [8]) it was 31%; in experiment [4] (at 50.0 µM), 34.4%. Besides, the growth inhibition was -2% in experiment [5] (setting [7]); 28% in experiment [5] (setting [8]); -3.6% in experiment [5] (at 50.0 µM); -23% in experiment [6] (setting [7]); -5% in experiment [6] (setting [8]); -0.5% in experiment [6] (at 50.0 µM).
